# Source: the supplement of paper PMC3334620
# Over roughly 33,000 sequences, “E-score (-0.5 to 0.5)” has its median near -0.053; the highest 2% begin near 0.37. Only a selection was taken, and the highest values are over-represented in it overall.
# Target: Hap1 (UniProt P0CE41)
# Assay: PBM E-score (8-mer binding enrichment) (E-score (-0.5 to 0.5)); higher = stronger / more preferred TF binding
# Conditions: protein concentration: 200 nM; construct: GST-DNA-binding domain
# How it was run: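 For each ungapped eight-base word taken together with its reverse complement, the Universal PBM Analysis Suite assigned an E-score. Binding data came from GST-tagged yeast transcription factors, applied at about 100-200 nM, on universal all-10-mer Agilent arrays made double-stranded by primer extension. Fluorescent anti-GST marked bound protein, and scans were normalised with masliner.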
# UniProt P0CE41, sequence (P0CE41 whole entry): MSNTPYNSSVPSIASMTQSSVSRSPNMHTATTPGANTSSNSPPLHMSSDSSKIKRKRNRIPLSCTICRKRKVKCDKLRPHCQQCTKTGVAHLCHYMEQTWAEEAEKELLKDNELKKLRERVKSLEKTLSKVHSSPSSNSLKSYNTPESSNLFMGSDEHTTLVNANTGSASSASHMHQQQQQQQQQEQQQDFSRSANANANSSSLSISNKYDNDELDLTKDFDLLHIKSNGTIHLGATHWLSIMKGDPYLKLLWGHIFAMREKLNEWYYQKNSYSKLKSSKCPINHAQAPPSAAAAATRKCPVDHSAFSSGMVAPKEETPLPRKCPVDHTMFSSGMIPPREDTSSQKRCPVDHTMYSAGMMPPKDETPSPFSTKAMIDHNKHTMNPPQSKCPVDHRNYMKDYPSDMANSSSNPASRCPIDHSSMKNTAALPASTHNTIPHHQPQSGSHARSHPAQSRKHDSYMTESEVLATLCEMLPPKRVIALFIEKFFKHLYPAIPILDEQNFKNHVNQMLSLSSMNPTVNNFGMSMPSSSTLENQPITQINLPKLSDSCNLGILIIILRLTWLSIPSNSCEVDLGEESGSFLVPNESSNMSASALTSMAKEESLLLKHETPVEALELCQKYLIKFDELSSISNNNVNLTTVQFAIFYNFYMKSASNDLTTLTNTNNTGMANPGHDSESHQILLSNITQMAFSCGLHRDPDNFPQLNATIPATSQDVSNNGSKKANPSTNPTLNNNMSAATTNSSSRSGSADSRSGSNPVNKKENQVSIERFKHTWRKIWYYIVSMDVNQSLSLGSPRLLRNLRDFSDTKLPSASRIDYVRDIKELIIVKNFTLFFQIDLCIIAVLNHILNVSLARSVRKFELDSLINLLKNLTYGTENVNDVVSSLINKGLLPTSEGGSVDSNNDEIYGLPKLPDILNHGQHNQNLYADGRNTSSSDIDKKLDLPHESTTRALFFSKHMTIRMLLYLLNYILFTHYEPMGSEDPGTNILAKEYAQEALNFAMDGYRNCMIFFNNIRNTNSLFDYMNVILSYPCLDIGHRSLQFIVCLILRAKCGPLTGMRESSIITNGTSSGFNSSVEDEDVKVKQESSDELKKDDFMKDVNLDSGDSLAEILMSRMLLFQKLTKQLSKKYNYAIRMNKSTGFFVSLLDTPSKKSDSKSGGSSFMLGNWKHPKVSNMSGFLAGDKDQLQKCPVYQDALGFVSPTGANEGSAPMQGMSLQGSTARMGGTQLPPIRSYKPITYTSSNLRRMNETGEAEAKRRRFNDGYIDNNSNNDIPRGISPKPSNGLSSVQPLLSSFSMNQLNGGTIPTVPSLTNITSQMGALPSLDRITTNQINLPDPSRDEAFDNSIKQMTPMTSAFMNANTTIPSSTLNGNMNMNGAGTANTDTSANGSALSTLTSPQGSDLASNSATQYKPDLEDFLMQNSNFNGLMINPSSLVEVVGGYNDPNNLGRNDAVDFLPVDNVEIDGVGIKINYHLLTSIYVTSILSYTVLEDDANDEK
row,Sequence,PBM E-score
1,ATACCGGA,0.437
2,AGGAAACA,-0.0825
3,GGCCGGAA,0.363
4,AAAGACAC,-0.0224
5,GCTCGAGC,0.0114
6,AAGTCCCT,-0.278
7,GGCATACC,0.107
8,AGTTATCA,-0.0683
9,CCGTCTCC,0.126
10,CTATCGTC,-0.0802
11,ACCGATGA,0.223
12,CCGCTGCA,-0.0239
13,ACCGGCCA,0.284
14,AACCGGAT,0.286
15,AGGACAGC,-0.0413
16,CTAGCGTC,-0.0893
17,ACCTTATC,0.139
18,ACCGGCGA,0.39
19,ATCCGGTC,0.329
20,GAGCCGCA,-0.0121
21,GTCCGCTA,0.37
22,ACTCCCAT,-0.176
23,AATCCGGA,0.433
24,GCGCCCGA,0.353
25,ACATTGAC,-0.114

row,Sequence,PBM E-score
1,TTACGGAA,0.317
2,ACCGGGGA,0.284
3,ATACCGTG,0.0634
4,ACCGCAAT,0.239
5,GCGGTATA,0.0943
6,ATACCCCG,0.346
7,ACCGGACG,0.421
8,AACCCCCA,-0.217
9,CCGGAAAA,0.432
10,CTGACCGA,0.258
11,ACTCCGGA,0.461
12,CACGTCGG,0.28
13,AGGCAAAG,-0.246
14,AGAGAACG,-0.258
15,AACCCCGA,0.456
16,CCCAGAGA,-0.226
17,CTTGCTCA,-0.129
18,ATCCTCGA,-0.107
19,ACGATAGG,0.0214
20,GGATTTAC,0.415
21,GTCCGTTA,0.444
22,TGACAGAA,-0.247
23,CAACTCCA,-0.0501
24,CCACCGGC,0.233
25,AGTCAAAG,-0.13

row,Sequence,PBM E-score
1,AGGCCGTA,0.0497
2,AACGATAT,-0.0547
3,CCGGGCCC,0.369
4,CACCCCGG,0.264
5,ATCCCCCC,-0.00218
6,AACGGGCG,0.246
7,GCCAGACC,0.0912
8,ATCCGTTA,0.409
9,AGCAGGAT,-0.0378
10,ACCAGTTA,-0.225
11,AAAGAATT,-0.0164
12,AGTTTCCG,0.39
13,AACTCTGG,-0.202
14,AAATCCCG,0.379
15,ATTTTCCG,0.413
16,CACGCTAA,-0.0232
17,CTACGGAG,0.32
18,CTGATTTC,-0.0451
19,ATCCGAAA,0.389
20,GACCCCGA,0.285
21,AAGCAATA,-0.0998
22,AGGACACA,-0.0409
23,TCTCCCAA,-0.0542
24,CCGATGCA,0.242
25,CGCCCGAA,0.294

row,Sequence,PBM E-score
1,CAAGCCGG,0.292
2,CCGTCGGA,0.335
3,AGGCGATA,0.119
4,CGGCCTTA,0.439
5,AAATTCCA,0.0643
6,CGCCGTAG,0.187
7,ATCCCCGC,0.371
8,GTTTCTAA,0.105
9,CACCATCC,0.0474
10,ACACGCAG,-0.093
11,GCGATACA,0.0344
12,ATCTCCAG,0.0473
13,CGGAAGCC,0.199
14,AACCCCGG,0.456
15,AGGACTTA,0.18
16,GGGAGATA,0.268
17,CACCGATC,0.22
18,ATCTAGCG,0.00616
19,CCGGCGGC,0.364
20,AGTGAGCA,-0.28
21,CCCGATTA,0.197
22,CGAGTTGC,-0.053
23,ACGGACAC,0.278
24,CACCGGCG,0.378
25,CGGAGTTA,0.494

row,Sequence,PBM E-score
1,AAGACCGT,0.0453
2,CCGTCAAA,0.114
3,AACCCGAG,0.317
4,CCTCCTCA,-0.13
5,ACACTGAA,-0.0306
6,CTTGGTAC,-0.213
7,TCCGAGCA,0.402
8,CTGGCGGA,-0.0445
9,AACGCGAA,0.121
10,CGGACGAA,0.431
11,CCCGGCAG,0.21
12,ATTCGGGG,0.393
13,ATGAGTTA,-0.207
14,AGAGATAA,0.00783
15,TGCGGTAA,0.042
16,ATCCGAAC,0.355
17,TTACCAAA,-0.0884
18,AATCGCCG,0.395
19,CAGGCTAG,-0.279
20,ATGATTCC,0.0894
21,GATTTATA,0.146
22,ACACTAGA,-0.095
23,GCCAACAC,0.0365
24,ACGGAGAC,0.285
25,AGGAGAAG,-0.149

row,Sequence,PBM E-score
1,GGTAGAAC,-0.243
2,CTGAGTTC,-0.0173
3,CGGGGCCC,0.258
4,GAAAATCC,0.167
5,ATTCGGGA,0.197
6,AAGCTAGC,-0.0783
7,GCCGATCA,0.263
8,TACCGAAA,0.188
9,GACCCGTC,0.0739
10,GATCCGGC,0.375
11,CGTCGGAC,0.338
12,AACTGCCA,-0.186
13,AATTTCCC,0.06
14,ACTCGGAC,0.385
15,GGGATATA,0.21
16,AACCGATG,0.193
17,TGACTCAA,-0.251
18,AGGCAATG,-0.17
19,CTCCGGGC,0.341
20,GCCGACCC,0.139
21,CTTGGTGA,-0.102
22,GAACCGGC,0.239
23,GATCGAAA,0.121
24,CAAGCCGA,0.24
25,GGGATTTA,0.327

row,Sequence,PBM E-score
1,AGCCGGTG,0.326
2,CGGAGATC,0.411
3,CCGATACA,0.43
4,CCCACCGC,0.153
5,ACCAGACC,0.0586
6,TAGCACCA,-0.14
7,CGGGCTTC,0.307
8,CCGGGCCA,0.348
9,CATTTCCC,0.162
10,AGGAGTTC,-0.143
11,CTATCTCC,0.358
12,CCCGGGAA,0.339
13,GACCCGGA,0.353
14,TAGCCGAA,0.314
15,CGGCTTTC,0.259
16,AGGTATTA,0.0089
17,ATGAAGTG,-0.133
18,CATCTCCG,0.435
19,GACCGATC,0.341
20,ACGGCCAA,0.166
21,TAAAGCAA,-0.0198
22,AGTTGATG,-0.292
23,AAAGGAGC,-0.141
24,AAATCGGG,0.246
25,CGACCGAG,0.371

row,Sequence,PBM E-score
1,GCCGGTAA,0.422
2,CGCGCCGA,0.317
3,ATCCGACC,0.307
4,CATCTCCA,-0.0795
5,AGGAGGAA,-0.218
6,CACCATCG,-0.192
7,CGGGGTTA,0.485
8,CGCGCGAC,0.2
9,GGGCCGGA,0.355
10,GAACCATA,-0.0291
11,CGTCCGAG,0.401
12,ATGCGCGA,0.188
13,CGAGTACG,0.0449
14,CCGGTGGA,0.39
15,AATGCCGC,0.295
16,GGCTAAAA,0.0064
17,ACGGTAGG,-0.0364
18,TCGGACGA,0.414
19,CACTCGGG,0.159
20,GTCCGAGA,0.437
21,GGCGGTAC,0.0136
22,CATCCCCG,0.356
23,ATTTTGAC,-0.0308
24,ACGGAGAG,0.284
25,CTCCGACC,0.359

row,Sequence,PBM E-score
1,GCCGGCAA,0.373
2,TTACCGAA,0.233
3,CGGGTGGC,0.152
4,CCCCGGGG,0.388
5,CGACCTAA,0.161
6,CGTTCGGC,0.291
7,AAGAAACA,0.00593
8,CGAATTAA,0.0158
9,AATTCCGA,0.43
10,ATGTACGA,0.105
11,ATCATTCG,0.0233
12,AAACCCCG,0.438
13,AGTCCGAC,0.36
14,AGGAGGCC,-0.254
15,CCGACGAG,0.259
16,GAGGGGTA,0.0493
17,CACCCTAC,-0.27
18,GGGCCGAC,0.312
19,AATCGCCC,0.0407
20,GTATCGAA,-0.152
21,GGCGGAAA,0.29
